Values joined by “and” are separate entries in the source; they are usually repeats but may differ in a detail not shown here. Equal entries are not always repeated. The whole screen tested about 77,000 compounds, of which about 4,600 (6%) were called active. Not shown: some 1% with an inconclusive outcome. The sample as a whole holds a higher share of actives than the screen did. Values without a mark were called inactive.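 The calls were made as follows: active = mean inhibition above about 93%, with at least 55% of replicates each passing it (limit read from the data, passing the limit was not always enough); inconclusive = only one of those two conditions holds; inactive = neither condition holds.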
Assay: T. cruzi intracellular proliferation inhibitors, primary screen, cell-based, beta-gal Tulahuen parasites, NIH3T3 host, luminescence (AID 624255)
Details: T. cruzi beta-gal in NIH3T3, GalScreen luminescence, 90 h; at 8.34 µM; stronger effect = higher value

**Q.** For `CC(C)NC(=O)Nc1ccc2c(c1)CC(=O)N([C@@H](C)CO)C[C@@H](C)[C@H](CN(C)CC1CC1)O2`, which inhibition is on record?
**A.** 14.2%

**Q.** For `C[C@@H]1CN([C@H](C)CO)C(=O)c2cc(C#Cc3ccccn3)cnc2O[C@H]1CN(C)Cc1ccccc1`, which inhibition is on record?
**A.** 120% (active)

**Q.** Which inhibition does the source give for `CC(=O)N(C)C[C@H]1Oc2cc(-c3ccc(C)cc3)ccc2S(=O)(=O)N([C@@H](C)CO)C[C@@H]1C` here?
**A.** 98.5%

**Q.** Which inhibition does the source give for `CC(C)C#Cc1ccc([C@H]2[C@H](CO)N3CCCCN(C(=O)c4ccc(F)cc4)C[C@@H]23)cc1` here?
**A.** 80.8%

**Q.** With `COc1ccccc1C#Cc1cnc2c(c1)C(=O)N([C@@H](C)CO)C[C@@H](C)[C@H](CN(C)C(=O)CN(C)C)O2` as the compound, how does the inhibition read?
**A.** 36.2%

**Q.** With `C[C@@H]1CCCCO[C@H](CN(C)Cc2ccc(C(F)(F)F)cc2)[C@H](C)CN([C@H](C)CO)C(=O)c2cc(NC(=O)Nc3ccc(F)cc3)ccc2O1` as the compound, how does the inhibition read?
**A.** 103% (active)

**Q.** For `CN(C)CC#Cc1ccc([C@H]2[C@H]3CN(S(=O)(=O)c4ccccc4F)CCCCN3[C@H]2CO)cc1`, which inhibition is on record?
**A.** 106% (active)

**Q.** For `COc1ccc(S(=O)(=O)Nc2ccc3c(c2)C(=O)N([C@H](C)CO)C[C@@H](C)[C@H](CN(C)S(=O)(=O)c2ccc(Cl)cc2)OCCCC[C@@H](C)O3)cc1`, which inhibition is on record?
**A.** 87%

**Q.** Which inhibition does the source give for `N#Cc1ccc(-c2ccc3c(c2)[C@@H]2[C@@H](CCN2C(=O)Cc2ccncc2)[C@@H](CO)N3)cc1` here?
**A.** 108% (active)

**Q.** For `COc1cccc(-c2ccc([C@H]3[C@H](CO)N4CCCCN(S(=O)(=O)c5cccs5)C[C@@H]34)cc2)c1`, which inhibition is on record?
**A.** 91.7%

**Q.** For `COCC#Cc1ccc([C@@H]2[C@@H](CO)N3CCCCN(C(=O)COC)C[C@@H]23)cc1`, which inhibition is on record?
**A.** 12.3%

**Q.** Which inhibition does the source give for `CN(C)C(=O)c1ccc(-c2ccc([C@H]3[C@H](CO)N4CCCCN(S(C)(=O)=O)C[C@@H]34)cc2)cc1` here?
**A.** 83.3%

**Q.** With `C[C@@H](NC(=O)[C@H]1[C@H](CO)[C@H]2Cn3c(cccc3=O)[C@H]2N1C(=O)C1CC1)c1ccccc1` as the compound, how does the inhibition read?
**A.** -11.1%

**Q.** For `COC(=O)C[C@@H]1CC[C@H]2[C@H](COc3ccc(NC(=O)c4cccs4)cc3C(=O)N2C)O1`, which inhibition is on record?
**A.** 2.22%

**Q.** Which inhibition does the source give for `CCCC#Cc1ccc([C@@H]2[C@H](CO)N3CCCCN(S(=O)(=O)c4ccccc4F)C[C@@H]23)cc1` here?
**A.** 37.8%

**Q.** Which inhibition does the source give for `Cc1noc(C)c1S(=O)(=O)Nc1ccc2c(c1)C(=O)N([C@@H](C)CO)C[C@@H](C)[C@H](CN(C)C(=O)Nc1cccc3ccccc13)O2` here?
**A.** -148%

**Q.** Which inhibition does the source give for `COc1cccc(S(=O)(=O)Nc2ccc3c(c2)[C@H]2C[C@H](CC(=O)NCc4ccc(Cl)cc4)O[C@H](CO)[C@H]2O3)c1` here?
**A.** 159% (active)

**Q.** Which inhibition does the source give for `O=S(=O)(c1ccccc1)N1CCCCN2[C@@H](CO)[C@H](c3ccc(C#Cc4cccnc4)cc3)[C@@H]2C1` here?
**A.** 90.8%

**Q.** With `CO[C@H]1CN(C)C(=O)c2ccc(NC(=O)C3CC3)cc2OC[C@H](C)N(CCc2ccccc2)C[C@H]1C` as the compound, how does the inhibition read?
**A.** 36.1%

**Q.** For `COc1ccccc1-c1ccc([C@@H]2[C@@H](CO)N3CCCCN(S(=O)(=O)c4cn(C)cn4)C[C@H]23)cc1`, which inhibition is on record?
**A.** 42.2%

**Q.** With `C/C=C/c1ccc2c(c1)O[C@H](CN(C)C(=O)Cc1ccncc1)[C@@H](C)CN([C@@H](C)CO)S2(=O)=O` as the compound, how does the inhibition read?
**A.** 20.3%

**Q.** Which inhibition does the source give for `C[C@H](CO)N1C[C@H](C)[C@H](CN(C)S(=O)(=O)c2ccc(F)cc2)Oc2ncc(-c3ccc(F)cc3)cc2C1=O` here?
**A.** 22.6%

**Q.** Which inhibition does the source give for `CNC(=O)C[C@H]1CC[C@@H]2[C@H](COc3ccc(NC(=O)Nc4cccc(F)c4)cc3C(=O)N2C)O1` here?
**A.** 14.8%

**Q.** For `O=C(c1ccncc1)N1CCCCN2[C@H](CO)[C@H](c3ccc(-c4ccccc4)cc3)[C@H]2C1`, which inhibition is on record?
**A.** 103% (active)

**Q.** For `CNC(=O)C[C@@H]1CC[C@@H]2[C@H](COc3ccc(NC(=O)Nc4ccccc4)cc3C(=O)N2C)O1`, which inhibition is on record?
**A.** 7.48%

**Q.** Which inhibition does the source give for `CN(C)CC#Cc1ccc([C@H]2[C@@H](CO)N(C(=O)C3CCC3)[C@H]2C#N)cc1` here?
**A.** 69.2%

**Q.** With `COc1ccc(S(=O)(=O)N(C)C[C@@H]2OCCCC[C@H](C)Oc3ccc(NC(=O)NC4CCCCC4)cc3C(=O)N([C@H](C)CO)C[C@H]2C)cc1` as the compound, how does the inhibition read?
**A.** 94%

**Q.** Which inhibition does the source give for `COCC(=O)N1CCCCN2[C@H](CO)[C@H](c3ccc(C#Cc4ccc(OC)cc4)cc3)[C@H]2C1` here?
**A.** 72.8%

**Q.** With `COC(=O)C[C@@H]1CC[C@H]2[C@@H](COC[C@H](O)CN2C(=O)Nc2ccccc2OC)O1` as the compound, how does the inhibition read?
**A.** -19.2%

**Q.** With `CC(C)CC#Cc1ccc2c(c1)O[C@H](CN(C)Cc1cccnc1)[C@H](C)CN([C@@H](C)CO)S2(=O)=O` as the compound, how does the inhibition read?
**A.** 103% (active)

**Q.** For `COc1ccccc1-c1ccc2c(c1)O[C@H](CN(C)S(=O)(=O)c1ccc(C)cc1)[C@@H](C)CN([C@H](C)CO)S2(=O)=O`, which inhibition is on record?
**A.** 124% (active)

**Q.** Which inhibition does the source give for `C[C@H](O)C#Cc1ccc2c(c1)O[C@H](CN(C)C(=O)C1CC1)[C@@H](C)CN([C@H](C)CO)S2(=O)=O` here?
**A.** 13.9%

**Q.** For `O=C(C[C@H]1C[C@H]2c3cc(NC(=O)CC4CC4)ccc3O[C@H]2[C@H](CO)O1)NCc1cc(F)ccc1F`, which inhibition is on record?
**A.** -48.8%

**Q.** With `C[C@@H]1CN([C@@H](C)CO)S(=O)(=O)c2ccc(C#CCN(C)C)cc2O[C@@H]1CN(C)C(=O)CC1CC1` as the compound, how does the inhibition read?
**A.** 27.9%

**Q.** With `CC(=O)N1[C@H](CN(CC2CCC2)C(=O)CN(C)C)[C@@H](c2ccccc2)[C@@H]1CO` as the compound, how does the inhibition read?
**A.** 54.9%

**Q.** For `C[C@@H]1CN([C@H](C)CO)S(=O)(=O)c2ccc(C#CC3CCCC3)cc2O[C@@H]1CN(C)Cc1cccnc1`, which inhibition is on record?
**A.** 118% (active)

**Q.** With `O=C(NCC[C@@H]1CC[C@@H](NC(=O)c2ccccc2F)[C@H](CO)O1)c1ccc2c(c1)OCO2` as the compound, how does the inhibition read?
**A.** 20.7%

**Q.** Which inhibition does the source give for `Cc1ccc(S(=O)(=O)N(C)C[C@@H]2OCc3ccccc3-c3c(n(C)c4ccccc34)C(=O)N([C@@H](C)CO)C[C@@H]2C)cc1` here?
**A.** 60.7%

**Q.** For `C[C@@H](NC(=O)C[C@H]1C[C@H]2c3cc(NC(=O)C4CCOCC4)ccc3O[C@H]2[C@@H](CO)O1)c1ccccc1`, which inhibition is on record?
**A.** -16.2%

**Q.** With `O=C(C[C@@H]1CC[C@@H]2[C@H](COC[C@H](O)CN2S(=O)(=O)c2ccc(F)cc2)O1)NCc1ccc(Cl)c(Cl)c1` as the compound, how does the inhibition read?
**A.** 54.2%

**Q.** Which inhibition does the source give for `CCNC[C@@H]1[C@@H](c2ccccc2)[C@@H](CO)N1C(=O)Cc1ccccn1` here?
**A.** 31.9%

**Q.** With `C[C@@H]1CN([C@@H](C)CO)C(=O)c2cc(C#CC3CC3)cnc2O[C@@H]1CN(C)C(=O)Cc1ccccn1` as the compound, how does the inhibition read?
**A.** 51.4%

**Q.** Which inhibition does the source give for `Cc1cccc(-c2ccc([C@@H]3[C@H](CO)N4CCCCN(C(=O)c5ccc6c(c5)OCO6)C[C@@H]34)cc2)c1` here?
**A.** 98.3% (active)

**Q.** Which inhibition does the source give for `COCC#Cc1cnc2c(c1)C(=O)N([C@@H](C)CO)C[C@@H](C)[C@@H](CN(C)C(=O)c1cccnc1)O2` here?
**A.** 71.4%

**Q.** With `C[C@H](CO)N1C[C@H](C)[C@H](CN(C)C(=O)Nc2ccc(C(F)(F)F)cc2)OCCCC[C@H](C)Oc2ccc(NC(=O)C3CCCCC3)cc2C1=O` as the compound, how does the inhibition read?
**A.** 99.4% (active)

**Q.** For `COc1ccc(S(=O)(=O)Nc2ccc3c(c2)C(=O)N([C@H](C)CO)C[C@H](C)[C@@H](CN(C)C)OCCCC[C@H](C)O3)cc1`, which inhibition is on record?
**A.** 17.4% and 81.8%

**Q.** Which inhibition does the source give for `Cc1ccc(S(=O)(=O)Nc2ccc3c(c2)C(=O)N([C@H](C)CO)C[C@@H](C)[C@@H](CN(C)S(C)(=O)=O)OCCCC[C@@H](C)O3)cc1` here?
**A.** 29.2%

**Q.** For `COc1cccc(S(=O)(=O)N(C)C[C@@H]2Oc3cc(C#CCN(C)C)ccc3S(=O)(=O)N([C@@H](C)CO)C[C@@H]2C)c1`, which inhibition is on record?
**A.** 91.4%

**Q.** Which inhibition does the source give for `O=C([C@@H]1[C@@H](CO)[C@@H]2Cn3c(ccc(-c4ccccc4)c3=O)[C@H]1N2CCC(F)(F)F)N1CCCCC1` here?
**A.** 1.28%

**Q.** For `O=S(=O)(Cc1ccccc1)NCC[C@@H]1CC[C@@H](NS(=O)(=O)c2ccccc2)[C@@H](CO)O1`, which inhibition is on record?
**A.** -0.486%

**Q.** With `COc1ccccc1NC(=O)N[C@H]1C=C[C@@H](CC(=O)N[C@@H](C)c2ccccc2)O[C@@H]1CO` as the compound, how does the inhibition read?
**A.** 3.52%

**Q.** For `C[C@H]1CN([C@@H](C)CO)C(=O)Cc2cc(NS(=O)(=O)c3ccccc3)ccc2O[C@@H]1CN(C)Cc1ccc(C(=O)Nc2ccccc2N)cc1`, which inhibition is on record?
**A.** 21.9%

**Q.** With `Cc1cccc(S(=O)(=O)N2CC[C@@H]3[C@H]2c2cc(C#Cc4ccc(F)cc4)ccc2N[C@@H]3CO)c1` as the compound, how does the inhibition read?
**A.** 12.4%

**Q.** Which inhibition does the source give for `O=C([C@@H]1[C@@H](CO)[C@@H]2Cn3c(ccc(-c4ccccc4F)c3=O)[C@H]1N2C(=O)C1CCC1)N1CCCCC1` here?
**A.** -49%

**Q.** Which inhibition does the source give for `COc1ccccc1C#Cc1cnc2c(c1)C(=O)N([C@@H](C)CO)C[C@H](C)[C@@H](CN(C)C(=O)CC1CC1)O2` here?
**A.** 92.8%

**Q.** With `O=C(C[C@H]1C=C[C@H](NC(=O)C2CCOCC2)[C@@H](CO)O1)NCC1CC1` as the compound, how does the inhibition read?
**A.** -20.7%

From PubChem BioAssay AID624255 (Broad Institute, 2012)
